Test results reported in paper PMC7862700, “An all-to-all approach to the identification of sequence-specific readers for epigenetic DNA modifications on cytosine”.

What was measured:
Assay in all cases: DAPPL (digital affinity profiling via proximity ligation, sequencing); 10 mM Tris-HCl pH 7.5, 50 mM NaCl, 1 mM DTT, 4% glycerol, room temperature, 30 min; GST-TFs on glutathione beads, 16-mer random dsDNA library, 0.1% formaldehyde crosslink after washing; high values mean tight binding
Settings in all cases: protein: recombinant; tags: N-terminal GST; dsDNA, one strand shown
ELK1 = biological target: T1, ELK1 (Homo sapiens, UniProt P19419 1-428)
T1 sequence: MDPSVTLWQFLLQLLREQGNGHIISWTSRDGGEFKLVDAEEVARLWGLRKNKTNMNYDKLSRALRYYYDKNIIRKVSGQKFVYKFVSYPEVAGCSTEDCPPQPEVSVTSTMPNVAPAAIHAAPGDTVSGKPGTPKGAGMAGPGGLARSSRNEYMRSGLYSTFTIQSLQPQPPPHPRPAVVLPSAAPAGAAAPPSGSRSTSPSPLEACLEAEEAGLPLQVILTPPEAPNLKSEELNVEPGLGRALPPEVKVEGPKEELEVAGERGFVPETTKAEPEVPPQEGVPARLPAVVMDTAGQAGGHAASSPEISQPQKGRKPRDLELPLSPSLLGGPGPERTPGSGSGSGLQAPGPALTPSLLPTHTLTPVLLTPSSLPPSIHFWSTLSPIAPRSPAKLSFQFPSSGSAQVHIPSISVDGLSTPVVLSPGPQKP
Method in brief: (§1)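 A tag-only sample was pooled with DNA-barcoded human transcription factors that had been expressed in yeast as GST fusions and captured on glutathione beads. The pools were incubated for 30 min at room temperature with 200 nmole of a random double-stranded 16-mer DNA library in Tris/NaCl/DTT/glycerol buffer, then washed, crosslinked with 0.1% formaldehyde, proximity-ligated (BsaI/T4 ligase, 1 h, 37 °C), PCR-amplified and sequenced on an Illumina NextSeq500. Binding signal is each hexamer's read frequency for a factor divided by its frequency for the tag-only sample.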

GABPA = biological target: T2, GABPA (Homo sapiens, UniProt Q06546 1-454)
T2 sequence: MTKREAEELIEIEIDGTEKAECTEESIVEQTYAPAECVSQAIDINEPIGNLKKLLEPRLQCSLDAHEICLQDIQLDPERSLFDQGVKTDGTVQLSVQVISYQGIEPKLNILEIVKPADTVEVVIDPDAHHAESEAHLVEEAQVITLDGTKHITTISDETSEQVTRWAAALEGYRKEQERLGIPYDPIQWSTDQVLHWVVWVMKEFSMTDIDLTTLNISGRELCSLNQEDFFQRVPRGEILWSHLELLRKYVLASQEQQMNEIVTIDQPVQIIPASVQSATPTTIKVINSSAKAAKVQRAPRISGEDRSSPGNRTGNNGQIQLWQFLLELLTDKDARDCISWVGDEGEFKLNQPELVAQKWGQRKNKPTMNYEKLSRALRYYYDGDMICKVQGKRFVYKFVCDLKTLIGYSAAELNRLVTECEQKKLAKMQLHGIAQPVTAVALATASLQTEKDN
Method in brief: as §1

ELF1 = ELF1 (Homo sapiens, UniProt P32519 1-619)
Method in brief: as §1

SPIB = SPIB (Homo sapiens, UniProt Q01892 1-262)
Method in brief: as §1

FEV = biological target: T3, FEV (Homo sapiens, UniProt Q99581 1-238)
T3 sequence: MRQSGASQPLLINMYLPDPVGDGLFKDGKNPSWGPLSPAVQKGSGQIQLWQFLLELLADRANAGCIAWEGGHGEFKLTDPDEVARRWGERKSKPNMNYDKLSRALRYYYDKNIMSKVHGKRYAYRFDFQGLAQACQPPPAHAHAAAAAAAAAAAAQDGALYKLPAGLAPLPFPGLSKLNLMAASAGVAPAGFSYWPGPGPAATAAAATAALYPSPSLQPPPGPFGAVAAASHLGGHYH
Method in brief: as §1

ETV5 = ETV5 (Homo sapiens, UniProt P41161 1-510)
Method in brief: as §1

ELF4 = ELF4 (Homo sapiens, UniProt Q99607 1-663)
Method in brief: as §1

ETV1 = ETV1 (Homo sapiens, UniProt P50549 1-477)
Method in brief: as §1

ERF = biological target: T4, ERF (Homo sapiens, UniProt P50548 1-548)
T4 sequence: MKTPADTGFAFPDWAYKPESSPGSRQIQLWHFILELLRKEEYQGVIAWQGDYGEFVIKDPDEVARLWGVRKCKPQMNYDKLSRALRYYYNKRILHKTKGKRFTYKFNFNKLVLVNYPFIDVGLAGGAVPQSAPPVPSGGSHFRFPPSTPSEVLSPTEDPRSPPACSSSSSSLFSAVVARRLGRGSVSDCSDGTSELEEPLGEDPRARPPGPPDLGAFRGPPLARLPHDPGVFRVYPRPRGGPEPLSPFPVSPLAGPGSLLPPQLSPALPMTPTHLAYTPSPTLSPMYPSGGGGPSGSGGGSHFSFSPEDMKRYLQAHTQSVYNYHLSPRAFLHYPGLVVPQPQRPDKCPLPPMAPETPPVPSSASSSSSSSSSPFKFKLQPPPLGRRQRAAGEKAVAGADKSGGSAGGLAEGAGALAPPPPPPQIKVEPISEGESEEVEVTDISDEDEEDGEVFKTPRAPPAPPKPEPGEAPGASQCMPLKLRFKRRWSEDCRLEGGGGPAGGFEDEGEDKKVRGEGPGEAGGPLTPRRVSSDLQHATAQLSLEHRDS
Method in brief: as §1

ETV7 = biological target: T5, ETV7 (Homo sapiens, UniProt Q9Y603 1-341)
T5 sequence: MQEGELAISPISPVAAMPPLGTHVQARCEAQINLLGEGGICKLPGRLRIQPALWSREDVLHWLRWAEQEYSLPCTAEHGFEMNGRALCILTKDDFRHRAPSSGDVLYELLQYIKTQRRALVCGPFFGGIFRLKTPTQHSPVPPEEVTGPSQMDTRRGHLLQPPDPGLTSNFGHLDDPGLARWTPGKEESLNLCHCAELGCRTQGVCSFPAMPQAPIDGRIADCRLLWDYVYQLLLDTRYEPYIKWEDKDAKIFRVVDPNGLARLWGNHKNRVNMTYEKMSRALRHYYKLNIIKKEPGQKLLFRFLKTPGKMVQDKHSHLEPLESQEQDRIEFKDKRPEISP
Method in brief: as §1

ETV3 = biological target: T6, ETV3 (Homo sapiens, UniProt P41162-2 1-143)
T6 sequence: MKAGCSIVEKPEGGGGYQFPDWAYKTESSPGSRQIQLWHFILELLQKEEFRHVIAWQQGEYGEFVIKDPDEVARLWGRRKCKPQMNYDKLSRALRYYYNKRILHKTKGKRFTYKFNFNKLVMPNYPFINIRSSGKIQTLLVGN
Method in brief: as §1

ETV6 = ETV6 (Homo sapiens, UniProt P41212 1-452)
Method in brief: as §1

ERG = biological target: T7, ERG (Homo sapiens, UniProt P11308 1-479)
T7 sequence: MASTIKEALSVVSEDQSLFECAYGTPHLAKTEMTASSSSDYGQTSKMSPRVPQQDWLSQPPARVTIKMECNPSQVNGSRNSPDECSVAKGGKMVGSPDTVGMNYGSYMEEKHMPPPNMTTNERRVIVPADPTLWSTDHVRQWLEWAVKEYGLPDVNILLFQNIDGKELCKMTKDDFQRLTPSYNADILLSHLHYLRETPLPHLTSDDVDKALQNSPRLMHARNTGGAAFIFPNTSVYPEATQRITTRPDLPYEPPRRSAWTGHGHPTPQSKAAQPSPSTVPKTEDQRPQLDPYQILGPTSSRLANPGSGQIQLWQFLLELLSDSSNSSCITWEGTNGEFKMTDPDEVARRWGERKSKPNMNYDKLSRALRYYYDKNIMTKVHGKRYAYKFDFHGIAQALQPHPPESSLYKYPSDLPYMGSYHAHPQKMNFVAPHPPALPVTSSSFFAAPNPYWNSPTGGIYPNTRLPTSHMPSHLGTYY
Method in brief: as §1

ELF3 = biological target: T8, ELF3 (Homo sapiens, UniProt P78545 1-371)
T8 sequence: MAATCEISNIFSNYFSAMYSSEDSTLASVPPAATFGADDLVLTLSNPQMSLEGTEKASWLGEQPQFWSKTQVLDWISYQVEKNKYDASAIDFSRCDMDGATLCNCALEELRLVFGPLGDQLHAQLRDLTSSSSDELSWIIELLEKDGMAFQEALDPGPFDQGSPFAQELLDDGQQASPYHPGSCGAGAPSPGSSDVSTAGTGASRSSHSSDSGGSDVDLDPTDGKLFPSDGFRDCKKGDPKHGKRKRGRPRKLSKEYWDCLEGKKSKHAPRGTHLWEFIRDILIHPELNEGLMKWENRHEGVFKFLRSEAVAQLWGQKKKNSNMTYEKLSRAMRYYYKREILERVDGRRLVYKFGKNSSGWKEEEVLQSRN
Method in brief: as §1

ETV3L = biological target: T9, ETV3L (Homo sapiens, UniProt Q6ZN32 1-361)
T9 sequence: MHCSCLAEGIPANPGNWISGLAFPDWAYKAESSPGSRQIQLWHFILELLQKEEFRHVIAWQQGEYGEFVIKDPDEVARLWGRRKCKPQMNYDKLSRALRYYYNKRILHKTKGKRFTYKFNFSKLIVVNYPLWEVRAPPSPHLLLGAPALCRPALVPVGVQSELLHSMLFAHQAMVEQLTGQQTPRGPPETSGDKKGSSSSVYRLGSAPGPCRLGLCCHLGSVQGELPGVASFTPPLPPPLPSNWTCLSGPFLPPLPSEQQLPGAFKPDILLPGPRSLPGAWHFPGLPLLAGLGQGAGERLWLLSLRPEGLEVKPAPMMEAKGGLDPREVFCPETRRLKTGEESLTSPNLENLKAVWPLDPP
Method in brief: as §1

ETS2 = biological target: T10, ETS2 (Homo sapiens, UniProt P15036 1-469)
T10 sequence: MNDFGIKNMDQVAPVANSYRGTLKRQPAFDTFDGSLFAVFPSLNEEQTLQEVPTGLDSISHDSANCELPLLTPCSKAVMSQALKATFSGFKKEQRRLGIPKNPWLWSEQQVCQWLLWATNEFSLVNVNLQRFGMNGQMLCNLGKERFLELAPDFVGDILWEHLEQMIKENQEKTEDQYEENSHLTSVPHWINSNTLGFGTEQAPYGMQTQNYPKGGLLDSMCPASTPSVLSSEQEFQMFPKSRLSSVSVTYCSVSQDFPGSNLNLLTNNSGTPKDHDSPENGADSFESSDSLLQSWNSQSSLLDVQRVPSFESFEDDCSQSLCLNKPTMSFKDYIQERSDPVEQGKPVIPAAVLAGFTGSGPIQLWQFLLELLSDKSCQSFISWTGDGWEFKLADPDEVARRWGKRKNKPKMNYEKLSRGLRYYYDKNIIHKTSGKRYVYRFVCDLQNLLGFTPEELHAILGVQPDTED
Method in brief: as §1

SPDEF = biological target: T11, SPDEF (Homo sapiens, UniProt O95238 1-335)
T11 sequence: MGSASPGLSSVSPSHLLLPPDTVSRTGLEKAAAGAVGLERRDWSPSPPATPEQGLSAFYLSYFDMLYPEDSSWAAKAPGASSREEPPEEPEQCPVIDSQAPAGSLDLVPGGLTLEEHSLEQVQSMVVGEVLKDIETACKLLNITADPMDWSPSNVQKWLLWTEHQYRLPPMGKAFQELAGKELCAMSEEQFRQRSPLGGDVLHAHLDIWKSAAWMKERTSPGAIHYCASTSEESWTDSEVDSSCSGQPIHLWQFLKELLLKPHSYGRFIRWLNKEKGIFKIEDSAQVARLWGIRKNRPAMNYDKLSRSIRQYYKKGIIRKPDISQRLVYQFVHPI
Method in brief: as §1

Sequence of ETV1 (P50549 whole entry): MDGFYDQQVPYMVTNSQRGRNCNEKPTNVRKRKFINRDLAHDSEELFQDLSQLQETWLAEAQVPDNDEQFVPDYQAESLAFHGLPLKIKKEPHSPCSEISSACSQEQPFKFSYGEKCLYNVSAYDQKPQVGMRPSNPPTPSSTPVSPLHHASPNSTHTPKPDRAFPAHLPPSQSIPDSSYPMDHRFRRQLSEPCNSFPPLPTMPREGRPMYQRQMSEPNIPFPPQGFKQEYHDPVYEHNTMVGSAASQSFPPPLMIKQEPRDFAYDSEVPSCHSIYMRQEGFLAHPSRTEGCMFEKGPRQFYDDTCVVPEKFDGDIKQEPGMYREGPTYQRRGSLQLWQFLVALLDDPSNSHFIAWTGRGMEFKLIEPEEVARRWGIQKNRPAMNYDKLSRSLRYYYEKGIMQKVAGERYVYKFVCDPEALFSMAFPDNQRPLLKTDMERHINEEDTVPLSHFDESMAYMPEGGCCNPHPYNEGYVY
Sequence of ELF4 (Q99607 whole entry): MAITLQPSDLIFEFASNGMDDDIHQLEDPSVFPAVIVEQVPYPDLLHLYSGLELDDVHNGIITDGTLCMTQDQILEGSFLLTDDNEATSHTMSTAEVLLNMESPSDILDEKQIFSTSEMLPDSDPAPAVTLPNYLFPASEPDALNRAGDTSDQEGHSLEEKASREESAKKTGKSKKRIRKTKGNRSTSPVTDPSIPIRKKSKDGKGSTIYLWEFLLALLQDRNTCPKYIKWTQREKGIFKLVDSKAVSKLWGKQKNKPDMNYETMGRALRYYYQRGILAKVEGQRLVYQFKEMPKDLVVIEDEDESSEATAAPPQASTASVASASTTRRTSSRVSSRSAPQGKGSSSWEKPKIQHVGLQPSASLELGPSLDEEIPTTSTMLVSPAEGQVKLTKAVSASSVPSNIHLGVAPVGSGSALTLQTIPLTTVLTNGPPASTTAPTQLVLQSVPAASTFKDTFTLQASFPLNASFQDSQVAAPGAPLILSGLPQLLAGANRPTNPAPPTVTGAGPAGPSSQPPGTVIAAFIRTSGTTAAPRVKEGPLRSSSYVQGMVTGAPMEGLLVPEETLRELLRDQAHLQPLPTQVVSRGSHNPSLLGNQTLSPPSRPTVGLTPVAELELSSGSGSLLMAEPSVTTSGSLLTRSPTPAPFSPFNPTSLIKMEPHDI
Sequence of ETV5 (P41161 whole entry): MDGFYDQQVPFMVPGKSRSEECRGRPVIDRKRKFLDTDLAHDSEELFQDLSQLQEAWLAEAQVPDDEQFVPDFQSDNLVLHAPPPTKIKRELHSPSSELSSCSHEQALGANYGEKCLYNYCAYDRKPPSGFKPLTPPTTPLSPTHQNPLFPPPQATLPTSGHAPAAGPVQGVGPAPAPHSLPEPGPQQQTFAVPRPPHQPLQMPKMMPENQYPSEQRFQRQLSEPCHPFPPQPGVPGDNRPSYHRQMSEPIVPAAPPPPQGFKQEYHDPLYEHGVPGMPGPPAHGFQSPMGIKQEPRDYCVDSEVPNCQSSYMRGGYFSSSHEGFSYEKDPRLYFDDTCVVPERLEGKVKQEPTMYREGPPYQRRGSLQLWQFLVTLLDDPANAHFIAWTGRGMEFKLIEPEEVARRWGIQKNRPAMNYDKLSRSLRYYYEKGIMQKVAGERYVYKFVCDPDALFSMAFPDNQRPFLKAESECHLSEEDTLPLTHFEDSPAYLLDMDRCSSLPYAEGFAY
Sequence of ETV6 (P41212 whole entry): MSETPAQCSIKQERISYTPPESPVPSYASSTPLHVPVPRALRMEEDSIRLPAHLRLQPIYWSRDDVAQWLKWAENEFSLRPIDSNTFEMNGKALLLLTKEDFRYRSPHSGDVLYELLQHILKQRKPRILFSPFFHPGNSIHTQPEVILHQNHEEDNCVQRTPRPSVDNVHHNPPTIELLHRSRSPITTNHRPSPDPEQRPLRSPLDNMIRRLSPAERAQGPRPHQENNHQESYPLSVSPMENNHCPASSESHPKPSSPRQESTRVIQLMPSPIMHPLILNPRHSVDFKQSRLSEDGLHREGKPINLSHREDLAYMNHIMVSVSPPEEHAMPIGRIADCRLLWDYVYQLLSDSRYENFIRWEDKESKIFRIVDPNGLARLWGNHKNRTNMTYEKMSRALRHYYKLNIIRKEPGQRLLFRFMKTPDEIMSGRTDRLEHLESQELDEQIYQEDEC
Sequence of ELF1 (P32519 whole entry): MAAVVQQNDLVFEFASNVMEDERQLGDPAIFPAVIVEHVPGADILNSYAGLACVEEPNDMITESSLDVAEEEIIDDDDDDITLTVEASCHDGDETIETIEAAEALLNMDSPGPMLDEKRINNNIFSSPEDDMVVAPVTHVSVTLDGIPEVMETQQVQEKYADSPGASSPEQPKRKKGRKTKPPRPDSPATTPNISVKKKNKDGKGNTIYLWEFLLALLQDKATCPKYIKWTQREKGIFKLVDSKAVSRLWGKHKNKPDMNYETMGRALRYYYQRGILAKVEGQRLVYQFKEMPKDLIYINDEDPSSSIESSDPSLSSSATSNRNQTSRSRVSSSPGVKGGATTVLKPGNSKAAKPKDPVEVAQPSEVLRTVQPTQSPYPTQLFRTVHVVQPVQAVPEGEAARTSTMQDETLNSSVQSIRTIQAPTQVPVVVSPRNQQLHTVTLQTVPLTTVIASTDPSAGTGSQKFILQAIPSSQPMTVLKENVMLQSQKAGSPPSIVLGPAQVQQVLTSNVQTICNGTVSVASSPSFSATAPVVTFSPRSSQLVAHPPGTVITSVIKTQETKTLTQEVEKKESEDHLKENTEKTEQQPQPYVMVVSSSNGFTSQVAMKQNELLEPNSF
Sequence of SPIB (Q01892 whole entry): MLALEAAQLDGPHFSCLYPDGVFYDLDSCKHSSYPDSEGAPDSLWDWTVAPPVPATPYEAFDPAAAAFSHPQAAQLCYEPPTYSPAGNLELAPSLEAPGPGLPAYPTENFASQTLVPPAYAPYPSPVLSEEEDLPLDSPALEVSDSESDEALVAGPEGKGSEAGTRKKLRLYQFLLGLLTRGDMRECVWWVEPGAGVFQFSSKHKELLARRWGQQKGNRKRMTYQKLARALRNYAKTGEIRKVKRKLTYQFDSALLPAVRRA

Row | Sequence | binding signal (ELK1) | binding signal (GABPA) | binding signal (ELF1) | binding signal (SPIB) | binding signal (FEV) | binding signal (ETV5) | binding signal (ELF4) | binding signal (ETV1) | binding signal (ERF) | binding signal (ETV7) | binding signal (ETV3) | binding signal (ETV6) | binding signal (ERG) | binding signal (ELF3) | binding signal (ETV3L) | binding signal (ETS2) | binding signal (SPDEF)
1 | CAATGG | 1.03 fold enrichment (6-mer frequency, TF over GST control) | 1.09 fold enrichment (6-mer frequency, TF over GST control) | 1.03 fold enrichment (6-mer frequency, TF over GST control) | 1.03 fold enrichment (6-mer frequency, TF over GST control) | 1.04 fold enrichment (6-mer frequency, TF over GST control) | 1.03 fold enrichment (6-mer frequency, TF over GST control) | 1.02 fold enrichment (6-mer frequency, TF over GST control) | 1.1 fold enrichment (6-mer frequency, TF over GST control) | 1.03 fold enrichment (6-mer frequency, TF over GST control) | 1.12 fold enrichment (6-mer frequency, TF over GST control) | 1.03 fold enrichment (6-mer frequency, TF over GST control) | 1.04 fold enrichment (6-mer frequency, TF over GST control) |  |  |  |  | 
2 | CAGCAT | 1 fold enrichment (6-mer frequency, TF over GST control) | 1.03 fold enrichment (6-mer frequency, TF over GST control) |  |  | 1.04 fold enrichment (6-mer frequency, TF over GST control) | 1.04 fold enrichment (6-mer frequency, TF over GST control) | 1.05 fold enrichment (6-mer frequency, TF over GST control) | 1.06 fold enrichment (6-mer frequency, TF over GST control) |  | 1.01 fold enrichment (6-mer frequency, TF over GST control) |  |  | 1.03 fold enrichment (6-mer frequency, TF over GST control) | 1.07 fold enrichment (6-mer frequency, TF over GST control) | 1.03 fold enrichment (6-mer frequency, TF over GST control) | 1.03 fold enrichment (6-mer frequency, TF over GST control) | 1.05 fold enrichment (6-mer frequency, TF over GST control)
